# Source: PubChem BioAssay AID1347416 (National Center for Advancing Translational Sciences (NCATS), 2020)
# Among all 4,100 compounds or so, about 1,600 (39%) were called active. Not shown: some 25% with an inconclusive outcome. Calls follow the shape of the dose curve; as a rule, active = well fitted inhibition curve with a large enough effect; inconclusive = small, poorly fitted or top-dose-only effect; inactive = no such curve, though single readings can be large or run the other way. The list shows a part of the results. A call without a number means that no potency is given here.
# Assay: qHTS Validation assay for Inhibitors of Plasmodium falciparum Dd2 growth in vitro; also: nearly all actives have a fitted effect of over 70% in size
# Conditions: P. falciparum Dd2 in RBCs, SYBR Green growth, 72 h; series mostly up to 28.7 µM
# Method in brief: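 P. falciparum Dd2-infected red blood cells (2.5% hematocrit, 0.3% parasitemia) grown 72 h at 37 °C under 5% O2 with compounds in a titration, 29 uM to 0.5 nM final. Growth read as SYBR Green-1 fluorescence after ~16 h lysis; artesunate 300 nM as positive control.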
# Potency is read from the fitted curve at half-maximal effect.
row,Structure (SMILES),Potency
1,O=C(c1cc(-c2ccccc2)n[nH]1)N1CCCC(Cc2noc(-c3cnccn3)n2)C1 (configuration not stated),inactive
2,N[C@@H]1CN(c2ncccn2)C[C@H]1CO,inactive
3,Cc1cc(O)c(-c2ccnc3cc(-c4ccccc4)nn23)cc1Cl,1880 nM (active)
4,CCc1ccc(S(=O)(=O)Nc2cc(-c3cn4ccccc4n3)ccc2C)cc1,inactive
5,O=C1CC(c2ccccc2)N(C(=O)CNC(=O)c2ccc3[nH]ccc3c2)CCCCCN1 (configuration not stated),15000 nM (active)
6,Cc1cccc(CCNC(=O)CCS(=O)(=O)c2cc3c(cc2Cl)NC(=O)CO3)c1,inactive
7,CCOc1ccccc1C(=O)N1CCN(C2CCN(C)C2=O)CC1 (configuration not stated),inactive
8,O=C(NC1CCCc2c1[nH]c1ccccc21)c1ccccc1 (configuration not stated),inactive
9,Cc1ccc2sc(N3CCN(C(=O)c4ccc([N+](=O)[O-])o4)CC3)nc2c1C,5310 nM (active)
10,Cc1noc(C)c1S(=O)(=O)NCC(=O)N1CCCCCCNC(=O)CC1c1ccccc1 (configuration not stated),inactive
11,CCOc1cc(C(=O)N2CCC(CC3CC(c4cccc(Br)c4)=NO3)(C(=O)NCC3CCCCC3)CC2)cc(OCC)c1OCC (configuration not stated),1680 nM (active)
12,CC1(Cc2ccc3c(c2)OCO3)CCCN(C(=O)c2ccccc2-n2cncn2)C1 (configuration not stated),inactive
13,Cc1ccc(C)c2sc(N3CCN(C(=O)c4ccc([N+](=O)[O-])o4)CC3)nc12,4730 nM (active)
14,CC(C)(C)OC(=O)N1CCC(CC2CC(c3ccccc3)=NO2)(C(=O)NCc2ccccc2)CC1 (configuration not stated),2660 nM (active)
15,Oc1ccc(Br)cc1Cn1nnc2ccccc21,inactive
16,CCCCN(C)CCCNC(=O)Cn1ncc2c3ccccc3n(Cc3cc(C)ccc3C)c2c1=O,750 nM (active)
17,COc1cccc2c(=O)n(CC(=O)NCCc3ccccc3)ccc12,inactive
18,COc1cc(OC)c(NC2=CC(=O)C(=O)c3ccccc32)cc1Cl,2990 nM (active)
19,O=C1NCc2ccccc2CC12CCCN(Cc1ccccc1)C2 (configuration not stated),inactive

row,Structure (SMILES),Potency
1,CCCNC(=O)Nc1ccc(OC2CCN(C(=O)CC)C2)nc1 (configuration not stated),inactive
2,Cc1cccc(NC(=O)CN(c2ccc(F)cc2)S(C)(=O)=O)c1,inactive
3,COC(=O)C1=C(C)NC(C)=C(C(=O)OC(C)(C)CN(C)CCC(c2ccccc2)c2ccccc2)C1c1cccc([N+](=O)[O-])c1 (configuration not stated),2990 nM (active)
4,Oc1ccc(Cl)cc1-c1cc(C(F)(F)C(F)F)nc(-c2ccccc2)n1,842 nM (active)
5,COc1cccc(C(=O)Nc2cccc(-c3cn4c(C)csc4n3)c2)c1OC,inactive
6,CCCCCCCNC(=O)C1(CC2CC(c3cccc(Br)c3)=NO2)CCN(C(=O)c2cc(OCC)c(OCC)c(OCC)c2)CC1 (configuration not stated),10600 nM (active)
7,CC(C)(C)NC(=S)Nc1ccc(Nc2ccccc2)cc1,inactive
8,Cc1nc2sc(C(=O)Nc3ccc(F)cc3)c(N)c2c(-c2ccc(Br)cc2)c1C(=O)Nc1ccc(Cl)cc1,8410 nM (active)
9,O=C1CC(c2ccccc2)N(S(=O)(=O)c2cccc(F)c2)CCCCCN1 (configuration not stated),inactive
10,COc1cc(OC)c(OC)cc1CN1CCc2nc(N(C)C)[nH]c(=O)c2CC1,inactive
11,COCCn1cnc2ccc(Nc3ccc(C(F)(F)F)cc3)nc2c1=O,inactive
12,Fc1cccc(NC(=S)NNc2c3ccccc3nc3ccccc23)c1,15000 nM (active)
13,Cc1ccc(Sc2ccc(NC(=O)CCl)cc2)cc1C,9440 nM (active)
14,CCCN(CC1CCOC1)C(=O)c1ccc(F)c(Cl)c1 (configuration not stated),inactive
15,CCOc1ccc(CC(=O)N[C@@H]2CN(c3ncccn3)C[C@H]2CN(C)C)cc1,inactive
16,CN1C(=O)c2cncnc2OCC1CNC(=O)Cc1cccs1 (configuration not stated),inactive
17,COc1ccc(-c2noc([C@@H]3CCCN3C(=O)CCCc3ccccc3)n2)cc1,inactive
18,COc1ccc2nc(N3CCN(C(=O)c4ccc([N+](=O)[O-])o4)CC3)sc2c1,4730 nM (active)
19,CC(=O)Nc1cccc(-c2ncc3c(n2)OCCN(Cc2ccccc2)C3=O)c1,inactive

row,Structure (SMILES),Potency
1,O=C1CC(c2ccccc2)N(C(=O)CNC(=O)c2[nH]nc3c2CCc2ccccc2-3)CCCCCCN1 (configuration not stated),2990 nM (active)
2,CN(CC1CCOCC1)S(=O)(=O)c1ccc(C(F)(F)F)cc1,inactive
3,COc1cc(Cl)c(NC2=CC(=O)C(=O)c3ccccc32)c(OC)c1,1680 nM (active)
4,COc1ccc(NC(=O)c2c(C)oc3ccc(O)c(CN4CCCC(C)C4)c23)cc1Cl (configuration not stated),944 nM (active)
5,O=C(O)/C=C/c1cccc(NC(=O)c2ccc(Cl)cc2)c1,inactive
6,Cc1cc(O)c(-c2cc(C(=O)Nc3ccc(S(=O)(=O)N4CCOCC4)cc3)[nH]n2)cc1C,1680 nM (active)
7,CC(C(=O)N1CCc2ccccc21)N1CCc2ccccc2C1 (configuration not stated),inactive
8,CC(Oc1ccc(Br)cc1)c1nc2c3ccccc3nc(=S)n2[nH]1 (configuration not stated),inactive
9,COc1ccc(-c2c3c(nc4sc(C(=O)Nc5ccc(F)cc5)c(N)c24)CC(C)(C)CC3=O)cc1,944 nM (active)
10,Cn1nc(C(=O)NCC(=O)N2CCCCCCNC(=O)CC2c2ccccc2)c2ccccc21 (configuration not stated),2110 nM (active)
11,CCOC(=O)c1c(S(=O)(=O)N2CCC(C(=O)Nc3ccc(OCC)cc3)CC2)c(C)n(C)c1C,inactive
12,COc1cccc(S(=O)(=O)N2CCC3(CC2)C(OC)C(=O)N3c2cccc(F)c2)c1 (configuration not stated),inactive
13,CCOc1ccc(-c2cc3c(=O)n(CCNC(=O)c4cccc(C#N)c4)ccn3n2)cc1,inactive
14,CC(NCc1ccccc1O)C12CC3CC(CC(C3)C1)C2 (configuration not stated),94.4 nM (active)
15,CN1C[C@@H](NC(=O)CC(C)(C)C)C[C@H]1c1nc(-c2ccc(OC(F)(F)F)cc2)no1,inactive
16,CCOc1cc(C(=O)N2CCC(CC3CC(c4ccc(Cl)cc4)=NO3)(C(=O)NCC3CCCCC3)CC2)cc(OCC)c1OCC (configuration not stated),842 nM (active)
17,CCOc1ccc(OCC)c(NC(=O)c2nnn(CC(=O)Nc3cc(Cl)ccc3OC)c2N)c1,inactive
18,COC[C@@H]1CN(Cc2ccc(OC)c(C)c2)C[C@H]1C(=O)N(C)C,inactive
19,O=C(N/N=C(\c1ccccc1)c1cccnc1)c1cccc(F)c1,4220 nM (active)
